This note sets out measurements from PubChem BioAssay (EPA / NIEHS).

Values joined by “and” are separate entries in the source; they are usually repeats but may differ in a detail not shown here. Equal values may be shown once. Active and inactive are the calls of the source. How the source made its calls: active means hit-call score of the fitted dose curve at least 0.9, where 1 is the maximum; inactive means score below 0.9.

Settings in all cases: mRNA level, 48 h; actives raise or lower the signal
Read-out in assay [1]: growth arrest and DNA damage 45 (GADD45A), GADD45A (gene 1647)
As to the kind of experiment: LTEA_HepaRG_GADD45A: Life Technologies and Expression Analysis (LTEA) Assay for growth arrest and DNA damage 45 (GADD45A) using HepaRG (AID 2283458). In short, it runs like this:
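Eight-point concentration-response in HepaRG cells: 48 h chemical exposure, 0.5% DMSO vehicle, top dose 100 uM. Normalized qRT-PCR mRNA readout with bidirectional fitting relative to DMSO.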

Read-out in assay [2]: Forkhead box O3 (FOXO3), FOXO3 (gene 2309)
In words: LTEA_HepaRG_FOXO3: Life Technologies and Expression Analysis (LTEA) Assay for Forkhead box O3 (FOXO3) using HepaRG (AID 2283459). Summed up: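 FOXO3 transcript measured by qRT-PCR (normalized to ACTB, GAPDH, POLR2A) after 48 h exposure of HepaRG cells in serum-free induction medium. Duplicates, eight half-log concentrations up to 100 uM, 0.5% DMSO; gain or loss fitted against DMSO.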

Read-out in assay [3]: ABC Transporter (ABCB1), ABCB1 (gene 5243)
In words: LTEA_HepaRG_ABCB1: Life Technologies and Expression Analysis (LTEA) Assay for ABC Transporter (ABCB1) using HepaRG (AID 2283460). In short, it runs like this:
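ABCB1 transcript level measured by TaqMan qRT-PCR against three housekeeping genes after 48 h chemical exposure of differentiated HepaRG cells. Top concentration 100 uM, half-log steps, eight points, 0.5% DMSO vehicle; bidirectional fit relative to DMSO.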

Read-out in assay [4]: growth arrest and DNA damage 45 (GADD45B), GADD45B (gene 4616)
In words: LTEA_HepaRG_GADD45B: Life Technologies and Expression Analysis (LTEA) Assay for growth arrest and DNA damage 45 (GADD45B) using HepaRG (AID 2283461). In short, it runs like this:
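Human HepaRG monolayers receive chemicals for 48 h at eight half-log concentrations, highest 100 uM, in 0.5% DMSO. Expression is measured by TaqMan qRT-PCR and normalized to ACTB, GAPDH and POLR2A.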

Read-out in assay [5]: ABC Transporter (ABCC3), ABCC3 (gene 8714)
As to the kind of experiment: LTEA_HepaRG_ABCC3: Life Technologies and Expression Analysis (LTEA) Assay for ABC Transporter (ABCC3) using HepaRG (AID 2283462). Summed up:
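Transcriptional change of ABCC3 in HepaRG after 48 h treatment, determined by qRT-PCR normalized to endogenous controls. Concentrations spanned eight half-log steps to 100 uM in 0.5% DMSO.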

Read-out in assay [6]: ABC Transporter (ABCB11), ABCB11 (gene 8647)
As to the kind of experiment: LTEA_HepaRG_ABCB11: Life Technologies and Expression Analysis (LTEA) Assay for ABC Transporter (ABCB11) using HepaRG (AID 2283463). In short, it runs like this:
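ABCB11 transcript levels quantified by TaqMan qRT-PCR against three housekeeping genes after 48 h chemical exposure of HepaRG cultures. Concentrations up to 100 uM in half-log steps, 0.5% DMSO vehicle; both induction and suppression scored.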

Read-out in assay [7]: ABC Transporter (ABCC2), ABCC2 (gene 1244)
As to the kind of experiment: LTEA_HepaRG_ABCC2: Life Technologies and Expression Analysis (LTEA) Assay for ABC Transporter (ABCC2) using HepaRG (AID 2283464). Summed up:
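After plating and 48 h culture, HepaRG medium is replaced with serum-free induction medium and chemicals are added (8 concentrations, max 100 uM, 0.5% DMSO) for 48 h. Total RNA then undergoes qRT-PCR for ABCC2 with housekeeping normalization.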

Read-out in assay [8]: ATP-citrate lyase (ACLY), ACLY (gene 47)
In words: LTEA_HepaRG_ACLY: Life Technologies and Expression Analysis (LTEA) Assay for ATP-citrate lyase (ACLY) using HepaRG (AID 2283466). In short, it runs like this: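 ACLY mRNA quantified by qRT-PCR on Fluidigm arrays against three housekeeping genes, after 48 h chemical treatment of HepaRG cells (top concentration 100 uM, half-log steps, 0.5% DMSO vehicle). Up- or down-regulation fitted relative to DMSO.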

Read-out in assay [9]: Peroxisomal acyl-coenzyme A oxidase 1 (ACOX1) gene, ACOX1 (gene 51)
As to the kind of experiment: LTEA_HepaRG_ACOX1: Life Technologies and Expression Analysis (LTEA) Assay for Peroxisomal acyl-coenzyme A oxidase 1 (ACOX1) gene using HepaRG (AID 2283467). In short, it runs like this: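 ACOX1 transcript levels were quantified by TaqMan qRT-PCR against three housekeeping genes after 48 h chemical exposure of differentiated human HepaRG cells. Exposure used eight half-log steps topping at 100 uM, 0.5% DMSO vehicle, in duplicate. Bidirectional curve fits were made relative to DMSO.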

Turning to `CCOc1cc(Oc2ccc(C(F)(F)F)cc2Cl)ccc1[N+](=O)[O-]`, the outcome in assay [1], in assay [2], in assay [3], in assay [4], in [5] and in [7] was inactive. The compound was called inactive in assay [8]. Further, the AC50 (commonly the midpoint of the concentration-response curve, whichever way the signal moves) in assay [6] was 19.1 µM (active).
`CCCC1COC(Cn2cncn2)(c2ccc(Cl)cc2Cl)O1` (centres undefined): the half-maximal activity concentration (AC50) is 67.2 µM (active) in [1]; 12.2 µM (active) in assay [5]; 36.9 µM (active) in assay [6]; 68.5 µM (active) in assay [7]; 11.9 µM (active) in [8]; 25.9 µM (active) in [9]. Also, the outcome in assay [2], in assay [3] and in assay [4] was inactive.
In the case of `Cc1c(F)c(F)c(COC(=O)C2C(/C=C(\Cl)C(F)(F)F)C2(C)C)c(F)c1F` (centres undefined), the result in assay [1], in assay [2], in assay [3], in assay [4], in assay [5] and in assay [7] was inactive. The result in assay [8] was inactive. For the same compound, the AC50 in assay [6] was 50 µM (active).
On to `CC(Oc1ccc(Cl)cc1Cl)C(=O)O` (centres undefined), for which the call in [1], in [2], in assay [3], in assay [4], in assay [5] and in assay [6] was inactive. In addition, the outcome in assay [7] and in assay [9] was inactive. The AC50 in assay [8] was 50 µM (active).
For the compound `CC(C)C1(C)N=C(c2nc3ccccc3cc2C(=O)O)NC1=O` (centres undefined), the compound was called inactive in assay [1], in assay [2], in assay [3], in assay [4], in assay [5] and in assay [6]. The call in assay [7], in [8] and in [9] was inactive.
Regarding `CCNc1nc(Cl)nc(NC(C)C)n1`, the result in assay [1], in assay [2], in [4], in assay [5], in assay [6] and in [7] was inactive. The call in assay [8] and in [9] was inactive. The half-maximal activity concentration (AC50) in [3] is 21.2 µM (active).
Consider `CC1COC(Cn2cncn2)(c2ccc(Oc3ccc(Cl)cc3)cc2Cl)O1` (centres undefined), for which the AC50 was 12 µM (active) in [1]; 79.2 µM (active) in assay [2]; 81.4 µM (active) in assay [3]; 9.92 µM (active) in assay [4]; 11.2 µM (active) in assay [6]; 34.4 µM (active) in assay [7]. Moreover, the results for the AC50 in assay [8] and in assay [9] were 86.7 µM (active) and 50 µM (active), respectively. In addition, in [5], the compound was called inactive.
For the compound `O=C(Nc1ccccc1)Nc1ccnc(Cl)c1`, the concentration at half-maximal activity (AC50) is 70.7 µM (active) in assay [1]; 25.3 µM (active) in [2]; 84.3 µM (active) in assay [3]; 85.7 µM (active) in [5]; 26.5 µM (active) in assay [6]; 89.9 µM (active) in assay [7]. In assay [8], the AC50 was 80.4 µM (active). The compound was classed as inactive in assay [4].
Take `COc1nc(NC(C)C)nc(NC(C)C)n1`: the call in assay [1], in assay [2], in assay [4], in assay [5], in assay [6] and in [7] was inactive. Besides, the compound was classed as inactive in assay [8] and in assay [9]. Besides, in assay [3], the AC50 was 9.31 µM (active).
Take `COc1cnc(OC)n2nc(NS(=O)(=O)c3c(OCC(F)F)cccc3C(F)(F)F)nc12`: the compound was called inactive in assay [1], in assay [2], in assay [4], in assay [5], in assay [6] and in [7]. The call in assay [8] was inactive. In assay [3], the AC50 was 23.3 µM (active).
As for `Fc1ccc(Oc2ccnc3cc(Cl)cc(Cl)c23)cc1`, the outcome in assay [1], in assay [2], in assay [3], in assay [4], in [5] and in assay [7] was inactive. Also, the call in assay [8] was inactive. In assay [6], the AC50 is 89.8 µM (active).
With `CCOC(=O)C(Cl)Cc1cc(-n2nc(C)n(C(F)F)c2=O)c(F)cc1Cl` (centres undefined), the outcome in assay [1], in assay [2], in [4], in assay [5], in assay [6] and in assay [7] was inactive. Further, the compound was called inactive in [8]. In addition, in [3], the AC50 is 50 µM (active).
With `CCOP(=S)(OCC)SCn1c(=O)oc2cc(Cl)ccc21`, the outcome in assay [1], in [2], in assay [3], in [4], in assay [5] and in assay [6] was inactive. The result in [7] and in assay [8] was inactive.
As to `N#Cc1cc(Br)c(O)c(Br)c1`, the half-maximal activity concentration (AC50) is 72.5 µM (active) in [1]; 13.7 µM (active) in [2]; 12.1 µM (active) in [3]; 27.1 µM (active) in [4]; 9.48 µM (active) in [5]; 19.9 µM (active) in assay [6]. Besides, the AC50 in [7] is 14 µM (active); in assay [8], 23.5 µM (active).
Turning to `COC(=O)C=C(C)OP(=O)(OC)OC`, the compound was called inactive in assay [1], in assay [2], in assay [3], in assay [4], in assay [5] and in assay [7]. Moreover, in assay [8], the compound was called inactive. The concentration at half-maximal activity (AC50) in [6] was 21.4 µM (active).
In the case of `CCCCC(CC)COC(=O)c1ccccc1C(=O)OCC(CC)CCCC` (centres undefined), the outcome in assay [1], in [2], in assay [3], in assay [4], in assay [5] and in assay [6] was inactive. In addition, the compound was classed as inactive in assay [7] and in assay [8].
Consider `O=C(O)COc1nc(Cl)c(Cl)cc1Cl`, for which the outcome in assay [1], in [2], in [3], in assay [4], in assay [5] and in [7] was inactive. Further, the compound was called inactive in [8]. For the same compound, in assay [6], the half-maximal activity concentration (AC50) was 23.2 µM (active).
On to `CN(C)C(=S)SSC(=S)N(C)C`, for which the call in assay [1], in [2], in assay [3], in assay [4], in [5] and in [6] was inactive. Also, the call in assay [7], in assay [8] and in assay [9] was inactive.
On to `COc1ccc(C(c2ccc(OC)cc2)C(Cl)(Cl)Cl)cc1`, for which the compound was classed as inactive in assay [1], in assay [2], in assay [3], in [8] and in assay [9]. The half-maximal activity concentration (AC50) in [4] is 61.8 µM (active); in assay [5], 77 µM (active); in [6] it was 86.7 µM (active); in assay [7] it was 14.1 µM (active).
`CCCCNC(=O)n1c(NC(=O)OC)nc2ccccc21`: the outcome in assay [1], in [2], in assay [3], in [4], in assay [5] and in [6] was inactive. Further, the outcome in assay [7], in assay [8] and in [9] was inactive.
For the compound `CCNc1nc(Cl)nc(NCC)n1`, the compound was called inactive in [1], in assay [2], in assay [3], in [4], in assay [5] and in assay [6]. The compound was called inactive in assay [7] and in [8].
As for `O=C(O)c1nc(Cl)ccc1Cl`, the outcome in assay [1], in assay [2], in assay [3], in assay [4], in [5] and in assay [6] was inactive. In addition, the result in assay [7], in [8] and in assay [9] was inactive.
With `COC(=O)C(C)Oc1ccc(Oc2ccc(Cl)cc2Cl)cc1` (centres undefined), the compound was called inactive in assay [1], in assay [2], in assay [3], in assay [4], in [5] and in assay [7]. The outcome in [8] was inactive. The AC50 in assay [6] is 45.7 µM (active).
For `C=CCC1=C(C)C(OC(=O)C2C(C=C(C)C)C2(C)C)CC1=O` (centres undefined), the compound was called inactive in [1], in assay [2], in assay [3], in assay [4], in assay [5] and in assay [7]. Further, the outcome in assay [8] was inactive. The half-maximal activity concentration (AC50) in [6] was 64.8 µM (active) and 79.9 µM (active) and 19 µM (active).
Regarding `CC(C)Oc1cc(-n2nc(C(C)(C)C)oc2=O)c(Cl)cc1Cl`, the outcome in [1], in assay [2] and in [5] was inactive. In addition, the half-maximal activity concentration (AC50) in [3] is 1.25 µM (active); in [4], 4.73 µM (active); in assay [6], 58.8 µM (active); in [7], 2.52 µM (active); in [8], 77.4 µM (active).
`CNC(=S)S`: the result in [1], in assay [2], in assay [3], in assay [4], in assay [5] and in [6] was inactive. Further, the call in assay [7], in [8] and in assay [9] was inactive.
